# High-throughput results from PubChem.
# AmpC no deterg: qHTS Inhibitors of AmpC Beta-Lactamase (assay without detergent); AmpC nitrocefin hydrolysis, absorbance 480 nm, 0.0001% Triton; Potency, µM (series often up to 57.1 µM), actives largely listed as inhibitors; hit rate 0.52% among 330,000; AID 485341, 2010; note: nearly all actives have a fitted effect of over 20% in size
# Target sequence (P00811 whole entry, looked up): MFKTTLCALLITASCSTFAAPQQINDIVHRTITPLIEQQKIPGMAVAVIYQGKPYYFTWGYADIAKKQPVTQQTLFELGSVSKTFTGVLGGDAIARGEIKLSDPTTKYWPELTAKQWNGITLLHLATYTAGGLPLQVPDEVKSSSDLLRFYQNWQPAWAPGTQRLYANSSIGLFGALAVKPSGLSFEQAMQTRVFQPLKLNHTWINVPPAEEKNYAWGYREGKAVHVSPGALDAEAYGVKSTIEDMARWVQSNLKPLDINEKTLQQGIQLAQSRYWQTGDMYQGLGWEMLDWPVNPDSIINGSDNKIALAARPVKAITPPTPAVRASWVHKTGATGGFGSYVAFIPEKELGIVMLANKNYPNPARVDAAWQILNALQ
#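 20 mM phosphate pH 7.0 + 0.01% (detergent screen) or 0.0001% Triton X-100; 5.3 nM AmpC reagent; cpd preinc 15 min RT; nitrocefin (800 uM stock) to start; A480 q20 s × 4 min; Activity was normalised to no-enzyme and no-compound control wells.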
# HCV inh: qHTS Assay for Inhibitors of Hepatitis C Virus (HCV). Huh7.5.1 HCVcc-Cre infection, luciferase reporter, 44 h. Potency, µM (doses to about 41.8 µM), hits mostly inhibitors. hit rate 3.4% among 340,000
#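 Reporter virus HCVcc-Cre (~0.5 moi) infects cells exposed to compound; seeding density 1,000 cells/well with 4 h settling beforehand. Luminescence, 15 sec read, taken 44 h post-infection following a 15 min RT substrate incubation.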
# FMDV inh: High Throughput Screening for Foot and Mouth Disease Virus Antivirals; hit rate 1.2% among 410,000; FMDV antiviral cell-based qHTS; Potency, µM (series often up to 57.9 µM), most hits filed as inhibitors; calls by dose curve; tested in HEK293T cells; note: read-out not given here; nearly all actives have a fitted effect of over 45% in size
# HCMV inh: qHTS Assay for inhibitors of the human cytomegalovirus (HCMV). HFF cells, HCMV-luciferase reporter, 72 h; stronger effect = lower value. activity change, negative = inhibition, % at 57.5 µM. hit rate 4.5% among 410,000; in the data active = activity change below about -60%; inconclusive = no clear call, values can overlap the other calls; inactive = above about -39%
#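 Luciferase read-out from HCMV-luciferase-infected HFFs (MOI 1 PFU/cell) 72 h post infection at 37C; compounds added after 16 h cell attachment; activity normalized between buffer-only basal and Salinomycin (10uM) inhibitor controls.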
# AmpC detergent: qHTS Inhibitors of AmpC Beta-Lactamase (assay with detergent); P00811; AmpC hydrolysis of nitrocefin, absorbance 480 nm, 0.01% Triton; Potency, µM (top dose mostly 114 µM), actives largely listed as inhibitors; hit rate 0.041% among 370,000; AID 485294, 2010; note: nearly all actives have a fitted effect of over 25% in size
#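 AmpC (5.3 nM in the dispensed reagent) in 20 mM phosphate pH 7.0 with 0.01% (detergent screen) or 0.0001% Triton X-100 was preincubated with compounds for 15 min at room temperature. Nitrocefin was then added from an 800 uM solution, and hydrolysis was followed at 480 nm.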
# Hits are given with their value; 0 = inactive; ? = inconclusive; - = not tested or not shown; + = active, no number; ! = not confirmed by another sample; [ ] = remark or other dose. The list is not random: actives were taken first. Their share in the collection is about 7.3%. Unless noted, calls come from the whole dose curve; as a rule, active = well fitted curve in the direction sought with a large enough effect; inconclusive = small, poorly fitted or top-dose-only effect, or another doubt; inactive = no such curve, though single readings can be large; an effect the other way counts as inactive or inconclusive.
SMILES,AmpC no deterg,HCV inh,FMDV inh,HCMV inh,AmpC detergent
COc1ccc2c(c1)CCc1cnc(-n3ncc(C(=O)NC4CCOC4)c3C3CC3)nc1-2 (stereo not drawn),-,-,0,-,-
c1ccc(N2CCN(c3ccccc3)C2c2cccnc2)cc1,0,0,10µM,0,0
CC1(c2nnc(-c3ccccc3)o2)CC(c2ccc([N+](=O)[O-])cc2)=NO1 (stereo not drawn),-,?,0,-68,-
CCN1CCN(Cc2ccc(NC(=O)c3ccc(C)c(NC(=O)N4CCNC4=O)c3)cc2C(F)(F)F)CC1,0,?,0,-94.2!,0
Cc1cc(Br)ccc1OCCCCN1CCCCC1,0,10µM,0,0,0
CCCCN(C)C(=O)c1cc2cc3ccc(OC)cc3nc2s1,0,11µM,0,0,?
CSc1ccccc1NC(=O)c1ccc(N2CC3CC(C2)c2cccc(=O)n2C3)c(NC(=O)c2ccncc2)c1 (stereo not drawn),0,0,0,0,0
COC(=O)[C@@H]1[C@@H](CO)[C@@H]2Cn3c(ccc(Br)c3=O)[C@@H]2N1C,-,-,-,0,-
Cc1cc(C)n(Cc2ccc(Cl)cc2Cl)c(=O)c1S(=O)(=O)c1ccccc1,0.16µM,0,0,0,0
Cc1cc(C(=O)Nc2nc(-c3ccccn3)cs2)ccc1[N+](=O)[O-],0,11µM,0,-72,0
CSc1nc2ccc3nc(NC(=O)C4COc5ccccc5O4)sc3c2s1 (stereo not drawn),0,0,0,-77.8,?
O=C1N(c2ccccc2)CCN1c1ccccc1,0,0,0,0,0
O=C(NCCCSc1ccccc1)c1cc(Cl)ccc1O,0,?,0,-84,0
CCCn1nc(C(=O)Nc2nc(-c3ccccn3)cs2)c2ccccc2c1=O,0,5µM,?,0,?
CC1(c2nnc(-c3ccccc3)o2)CC(c2ccc(Cl)cc2)=NO1 (stereo not drawn),0,0,0,0,0
COc1ccc(/C=N/OCC(=O)N=Nc2c(O)[nH]c3ccc(Br)cc23)cc1,1µM,?,?,?,?
CC(C)C(=O)NC(c1ccc(Cl)cc1Cl)c1ccc2cccnc2c1O (stereo not drawn),0,2.2µM,0,-104,0
O=C(Cn1nnnc1CN1CCOCC1)N1CCC(c2cccc(Cl)c2)C1 (stereo not drawn),0,0,0,0,0
COc1ccc(-n2ncc3c(N4CCCCC4)ncnc32)cc1,0,?,10µM,-,0
Cc1c(CN2CCC(CO)(CCOc3ccccc3)CC2)[nH]c2c(Cl)cccc12,0,14µM,0,0,0
Cc1cccc2cc(CNCCCN3CCCC3=O)c(N3CCN4CCCC4C3)nc12 (stereo not drawn),-,-,0,-,-
CCn1nc(C)cc1C(=O)N1CCC2(CC1)c1ccccc1[C@@H](NC(=O)c1cccnc1)[C@@H]2O,-,-,0,-,-
CS(=O)(=O)N1N=C(c2cccs2)CC1c1ccccc1O (stereo not drawn),0,0,0,0,0
Cc1ccccc1NC(=O)C1(C)Cc2ccccc2C(=O)O1 (stereo not drawn),0,0,0,0,0
O=C(N[C@@H](Cc1ccccc1)C(=O)OCc1ccccc1)c1nc[nH]c1C(=O)N1CCNCC1,0,0,0,-84,-
SMILES,AmpC no deterg,HCV inh,FMDV inh,HCMV inh,AmpC detergent
C=C(C)Cn1c(C)cc(C)c(S(=O)(=O)c2ccc(C)cc2)c1=O,0,0,0,?,0
Nc1ccccc1C(=O)/C=C/c1ccc2c(c1)OCO2,0,0[8.37 µM],0,-71,0
CCOc1ccc(CNC(=O)c2ccc3[nH]c(C)c(C)c3c2)cc1OC,-,-,0,+,?
CCc1c(-c2ccccc2OC)ncn1Cc1cccc(-c2ccccc2)c1,-,-,0,-98.5,-
COc1ccc(C(=O)OCC(=O)NC2CC2)cc1S(=O)(=O)Nc1ccc(C)cc1,0,0,0,0,0
CCCCNC(=S)Nc1ccc2nc(N3CCN(CC)CC3)cc(C)c2c1,0,12.6µM,0,0,0
CCOC(=O)c1sc(NC(=O)c2ccc(OC(C)=O)cc2)nc1C,0,?,0,-82,0
O=c1[nH]c(=O)n(Cc2ccccc2Cl)c(O)c1/C=C1/C=CC=N1,0,0,0,-89,?
N#CCC(=O)Nc1ccc(C(=O)OCC(=O)NC(=O)NCc2ccco2)cc1,0,0,0,?,-
COC(=O)[C@H]1C2CC3c4[nH]c5ccccc5c4CCN3CC2CC[C@@H]1O (stereo partly drawn),-,-,0,-,-
